A short description of assay [1]: qHTS assay to identify small molecule agonists of the sonic hedgehog signaling (Shh) pathway (AID 1259368).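 Note: NIH/3T3-derived 3T3Gli1-Luc cells carrying a stable Gli1-driven firefly luciferase reporter; series mostly up to about 92 µM; nearly all actives have a fitted effect of over 15% in size.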 In short, it runs like this:
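Cells of a mouse NIH/3T3 clone stably expressing luciferase under the Gli1 transcriptional response element are exposed to test chemicals for 24 hr at 37 C. Pathway activation is detected as a rise in luminescence.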
For orientation: Quantitative high-throughput screening tests each substance at several concentrations.

Assay [2] addresses Estrogen receptor beta (Homo sapiens) (UniProt Q92731). Briefly: qHTS assay to identify small molecule agonists of the estrogen receptor beta (ER-beta) signaling pathway (AID 1259377; active = well fitted activation curve with a large enough effect in the signal ratio in the repeat runs, not every such curve was filed as active; the % refers to the signal ratio). In short, it runs like this:
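Beta-lactamase reporter readout: fluorescence of LiveBLAzer B/G FRET substrate after 2 h at room temperature, following 16 h compound treatment of ER-beta-UAS-bla HEK293T cells at 37C in 2% charcoal-stripped FBS medium.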

For assay [3] the target is unchanged. Briefly: qHTS assay to identify small molecule antagonists of the estrogen receptor beta (ER-beta) signaling pathway (AID 1259378; active = well fitted inhibition curve with a large enough effect in the signal ratio in the repeat runs, not every such curve was filed as active; the % refers to the signal ratio; note: potency is the fitted concentration of half-maximal effect). The gist of the method: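 ER-beta-UAS-bla HEK293T cells in 2% charcoal-stripped FBS medium treated with compound plus 1nM final 17-beta-estradiol for 16 hr at 37C. Beta-lactamase reporter read by FRET substrate fluorescence after 2 hours at room temperature.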

Assay [4] in a line: qHTS assay to identify small molecule agonists of the androgen receptor (AR) signaling pathway in the presence of an antagonist - cell viability counter screen (AID 1259379; active = well fitted curve in the direction sought with a large enough effect in the repeat runs; an effect the other way counts as inactive or inconclusive; note: nearly all actives have a fitted effect of over 25% in size; note: potency is the fitted concentration of half-maximal effect). In short, it runs like this:
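Cytotoxicity is assessed by CellTiter-Fluor in MDA-kb2 cells carrying an MMTV-driven luciferase reporter. Cells receive 3.0uM nilutamide plus compounds at 15 concentrations and incubate 16 hr at 37C without CO2 before fluorescence reading.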

Assay [5] is described as follows: qHTS assay to identify small molecule agonists of the estrogen receptor beta (ER-beta) signaling pathway - cell viability counter screen (AID 1259380; active = well fitted curve in the direction sought with a large enough effect in the repeat runs; an effect the other way counts as inactive or inconclusive; note: nearly all actives have a fitted effect of over 30% in size; note: potency is the fitted concentration of half-maximal effect). In short, it runs like this:
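Cytotoxicity is measured in parallel with the reporter screen: after 16 hr compound exposure at 37C and a 2 hr LiveBLAzer step, CellTiter-Glo is added to the same ER-beta-UAS-bla HEK293T wells and luminescence read after 30 min.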

Assay [6] in a line: qHTS assay to identify small molecule antagonists of the estrogen receptor beta (ER-beta) signaling pathway - cell viability counter screen (AID 1259382; active = well fitted curve in the direction sought with a large enough effect in the repeat runs; an effect the other way counts as inactive or inconclusive; note: series mostly up to about 92 µM; nearly all actives have a fitted effect of over 55% in size). The gist of the method:
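Cytotoxicity counter screen multiplexed with the beta-lactamase antagonist assay: GripTite HEK293T ER-beta-bla cells were treated 16 hr with test chemicals in the presence of 1nM 17-beta-estradiol, and viability was measured by CellTiter-Glo.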

The target in assay [7] is Estrogen receptor (Homo sapiens) (UniProt P03372). Briefly: qHTS assay to identify small molecule agonists of the estrogen receptor alpha (ER-alpha) signaling pathway in the presence of an antagonist (AID 1259383). Note: top concentration of the series differs between compounds; nearly all actives have a fitted effect of over 15% in size. The gist of the method:
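Agonist-mode confirmation in the presence of the ER antagonist ICI-182,780 at 10.0nM final. Breast-derived VM7Luc4E2 reporter cells were exposed to compounds for 22hr, and ERE-driven luciferase was quantified by luminescence.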

Assay [8] in a line: qHTS assay to identify small molecule agonists or antagonists of the thyroid stimulating hormone receptor (TSHR) signaling pathway - wild type cell line counter screen (AID 1259384). In short, it runs like this: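 Wild-type Hek293 cells, 800/well, 18 h at 37C, then compound with Ro20-1724 for 30 min RT. cAMP by HTRF (cAMP-d2/anti-cAMP cryptate), 1 h RT, fluorescence read. 15 concentrations, triplicates.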

The target of assay [9] is Thyrotropin receptor (Homo sapiens) (UniProt P16473). Briefly: qHTS assay to identify small molecule antagonists of the thyroid stimulating hormone receptor (TSHR) signaling pathway (AID 1259385). Note: nearly all actives have a fitted effect of over 20% in size. In short, it runs like this: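 TSHR-HEK293 cells (800/well) plated 18 h, then compounds with Ro20-1724 and TSH at 1.5 ng/mL final, 30 min at room temperature. cAMP quantified by HTRF (cAMP-d2/anti-cAMP-cryptate, 1 h); 15 concentrations in triplicate.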
Thyrotropin receptor (Homo sapiens), sequence (P16473 whole entry, looked up): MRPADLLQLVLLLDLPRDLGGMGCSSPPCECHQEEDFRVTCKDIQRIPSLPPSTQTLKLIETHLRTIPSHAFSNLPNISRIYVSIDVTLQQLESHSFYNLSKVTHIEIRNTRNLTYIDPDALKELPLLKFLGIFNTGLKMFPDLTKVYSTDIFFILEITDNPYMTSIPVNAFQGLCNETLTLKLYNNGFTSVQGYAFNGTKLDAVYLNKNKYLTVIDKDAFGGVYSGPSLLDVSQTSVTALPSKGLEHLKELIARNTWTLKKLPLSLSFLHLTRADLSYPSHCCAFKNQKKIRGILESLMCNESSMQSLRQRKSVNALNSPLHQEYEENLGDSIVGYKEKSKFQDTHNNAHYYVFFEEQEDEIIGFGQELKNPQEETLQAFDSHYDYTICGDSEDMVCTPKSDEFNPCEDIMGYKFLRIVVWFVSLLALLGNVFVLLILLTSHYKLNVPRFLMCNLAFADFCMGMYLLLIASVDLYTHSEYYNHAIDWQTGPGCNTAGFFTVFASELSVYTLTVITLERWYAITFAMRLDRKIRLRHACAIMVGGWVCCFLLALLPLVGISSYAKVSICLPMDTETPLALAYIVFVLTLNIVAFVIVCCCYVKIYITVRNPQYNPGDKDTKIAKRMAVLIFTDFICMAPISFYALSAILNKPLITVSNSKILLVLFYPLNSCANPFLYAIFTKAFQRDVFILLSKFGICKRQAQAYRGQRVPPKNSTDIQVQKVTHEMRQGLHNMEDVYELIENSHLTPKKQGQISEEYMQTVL

A short description of assay [10]: qHTS assay to identify small molecule agonists of the estrogen receptor alpha (ER-alpha) signaling pathway in the presence of an antagonist - cell viability counter screen (AID 1259386; active = well fitted curve in the direction sought with a large enough effect in the repeat runs; an effect the other way counts as inactive or inconclusive;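 note: series mostly up to about 92 µM; cells exposed to compounds for 22 h at 37 °C before the viability read; nearly all actives have a fitted effect of over 30% in size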). The gist of the method: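 Cytotoxicity was measured in parallel with the ERE-luciferase agonist screen, in the same wells. The cells were VM7Luc4E2, which endogenously express ER-alpha, and treatment was with compounds plus 10.0nM ICI-182,780 for 22hr.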

Assay [11] deals with Progesterone receptor (Homo sapiens) (UniProt P06401). Briefly: qHTS assay to identify small molecule agonists of the progesterone receptor (PR) signaling pathway (AID 1346784). Note: nearly all actives have a fitted effect of over 30% in size. Note: potency is the fitted concentration of half-maximal effect. The gist of the method: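 HEK 293T PR-UAS-bla reporter cells, 2% charcoal-stripped FBS; 6 hr settle at 37C/5% CO2, compound (DMSO) 16 hr, LiveBLAzer B/G FRET substrate 2 hr RT, fluorescence intensity read.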
Progesterone receptor (Homo sapiens), sequence (P06401 whole entry, looked up): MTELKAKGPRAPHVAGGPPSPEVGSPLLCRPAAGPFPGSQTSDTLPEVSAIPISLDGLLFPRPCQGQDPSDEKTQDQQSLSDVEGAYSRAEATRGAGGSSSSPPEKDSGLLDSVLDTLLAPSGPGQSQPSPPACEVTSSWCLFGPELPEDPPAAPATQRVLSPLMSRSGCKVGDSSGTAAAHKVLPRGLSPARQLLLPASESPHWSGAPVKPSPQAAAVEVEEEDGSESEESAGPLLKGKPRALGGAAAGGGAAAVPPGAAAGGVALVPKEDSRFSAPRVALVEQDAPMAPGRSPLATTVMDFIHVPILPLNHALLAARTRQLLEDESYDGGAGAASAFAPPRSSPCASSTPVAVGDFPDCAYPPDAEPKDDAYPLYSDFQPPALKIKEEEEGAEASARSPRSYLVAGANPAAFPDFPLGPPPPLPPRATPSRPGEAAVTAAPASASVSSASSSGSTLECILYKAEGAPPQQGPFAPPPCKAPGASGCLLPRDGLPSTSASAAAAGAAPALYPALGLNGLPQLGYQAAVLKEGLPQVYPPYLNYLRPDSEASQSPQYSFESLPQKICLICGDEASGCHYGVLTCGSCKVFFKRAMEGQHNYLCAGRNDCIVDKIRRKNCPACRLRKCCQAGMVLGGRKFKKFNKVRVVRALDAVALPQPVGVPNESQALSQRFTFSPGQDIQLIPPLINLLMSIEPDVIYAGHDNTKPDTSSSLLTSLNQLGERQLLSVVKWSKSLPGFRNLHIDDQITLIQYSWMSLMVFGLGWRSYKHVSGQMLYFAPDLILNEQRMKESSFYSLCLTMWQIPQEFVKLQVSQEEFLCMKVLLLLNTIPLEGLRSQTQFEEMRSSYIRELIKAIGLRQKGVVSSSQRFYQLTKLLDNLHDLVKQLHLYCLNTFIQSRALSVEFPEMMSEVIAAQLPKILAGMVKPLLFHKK

The target is the same in assay [12]. Briefly: qHTS assay to identify small molecule antagonists of the progesterone receptor (PR) signaling pathway (AID 1346795; active = well fitted inhibition curve with a large enough effect in the signal ratio in the repeat runs, not every such curve was filed as active; the % refers to the signal ratio; note: potency is the fitted concentration of half-maximal effect). In short, it runs like this: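 Beta-lactamase reporter, HEK293T PR-UAS-bla line; 2% charcoal-stripped FBS; 6 hr pre-incubation, 37C/5% CO2. Compound + R5020 1 nM final, 16 hr. LiveBLAzer B/G FRET substrate, 2 hr RT; fluorescence intensity read.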

Assay [13] in a line: qHTS assay to identify small molecule antagonists of the progesterone receptor (PR) signaling pathway - cell viability counter screen (AID 1346798; active = well fitted curve in the direction sought with a large enough effect in the repeat runs; an effect the other way counts as inactive or inconclusive; note: series mostly up to about 92 µM; nearly all actives have a fitted effect of over 50% in size). In short, it runs like this:
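Luminescence readout (CellTiter-Glo, 30 min, RT) of viability in PR-UAS-bla HEK293T cells exposed to compound and R5020 agonist for 16 hr at 37C, 5% CO2; run in the same wells as the beta-lactamase reporter read.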

Assay [14] is described as follows: qHTS assay to identify small molecule agonists of the TGF-beta/Smad signaling pathway - cell viability counter screen (AID 1346829; active = well fitted curve in the direction sought with a large enough effect in the repeat runs; an effect the other way counts as inactive or inconclusive; note: top concentration of the series differs between compounds; nearly all actives have a fitted effect of over 45% in size). The gist of the method: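 Compound-treated SBE-bla HEK 293T cells (5 hr, 37 C) were assessed for viability with CellTiter-Glo in parallel with the reporter read.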
Assay [15] can be described thus: qHTS assay to identify small molecule agonists of the TGF-beta/Smad signaling pathway (AID 1346859; active = well fitted activation curve with a large enough effect in the signal ratio in the repeat runs, not every such curve was filed as active; the % refers to the signal ratio; note: series mostly up to about 77 µM). In short, it runs like this:
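Read-out: fluorescence at 460 and 530 nm (405 nm excitation) after a 2 hr room-temperature incubation with beta-lactamase FRET substrate. SBE-bla HEK 293T cells had been treated with test compounds for 5 hr at 37 C.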

The target in assay [16] is Thyrotropin-releasing hormone receptor (Homo sapiens) (UniProt P34981). Briefly: qHTS assay to identify small molecule antagonists of the thyrotropin-releasing hormone receptor (TRHR) signaling pathway (AID 1346877; active = well fitted inhibition curve with a large enough effect in the repeat runs, not every such curve was filed as active; note: series mostly up to about 51 µM). The gist of the method: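 Antagonism is measured as suppression of the calcium response to 1 nM TRH in TRHR-HEK293 cells that have been dye-loaded for 2 h at 37 °C after overnight plating. Each compound is tested at 15 concentrations in triplicate.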
Thyrotropin-releasing hormone receptor (Homo sapiens), sequence (P34981 whole entry, looked up): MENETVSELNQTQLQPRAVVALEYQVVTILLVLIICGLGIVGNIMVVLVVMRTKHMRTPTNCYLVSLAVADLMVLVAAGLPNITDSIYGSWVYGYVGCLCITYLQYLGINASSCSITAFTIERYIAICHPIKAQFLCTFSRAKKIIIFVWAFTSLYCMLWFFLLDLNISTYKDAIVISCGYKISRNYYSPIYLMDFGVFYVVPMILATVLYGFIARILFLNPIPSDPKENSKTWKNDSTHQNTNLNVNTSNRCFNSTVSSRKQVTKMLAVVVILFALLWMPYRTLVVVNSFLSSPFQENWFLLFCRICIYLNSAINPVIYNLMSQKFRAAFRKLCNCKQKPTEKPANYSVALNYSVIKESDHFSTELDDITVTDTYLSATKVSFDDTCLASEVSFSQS

A short description of assay [17]: qHTS assay to identify small molecule antagonists of the sonic hedgehog signaling (Shh) pathway (AID 1259369). Note: nearly all actives have a fitted effect of over 45% in size. Note: potency is the fitted concentration of half-maximal effect. In short, it runs like this: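 Cells are plated and held 4hr at 37 C, compounds (DMSO) are pinned in, conditioned medium is added to stimulate the pathway, and after 24hr luciferase reagent is added for 30min before luminescence is read.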
Assay [18] has as its target Androgen receptor (Homo sapiens) (UniProt P10275). Briefly: qHTS assay to identify small molecule agonists of the androgen receptor (AR) signaling pathway in the presence of an antagonist (AID 1259381). Note: nearly all actives have a fitted effect of over 15% in size. The gist of the method: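 Agonist-mode confirmation screen: human MDA-kb2 cells stably expressing luciferase under an MMTV promoter bearing AR and GR response elements, co-treated with 3.0uM nilutamide (final). Luminescence measured after 16hr compound incubation.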

Assay [19] is described as follows: qHTS assay to identify small molecule agonists of the progesterone receptor (PR) signaling pathway - cell viability counter screen (AID 1346799). Note: nearly all actives have a fitted effect of over 45% in size. The gist of the method:
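HEK293T PR-UAS-bla, 3,000 cells/well, 2% charcoal-stripped FBS; 6 h settle, compound 16 h at 37C/5% CO2; LiveBLAzer 2 h RT, then CellTiter-Glo 30 min RT, luminescence read.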

Assay [20] is described as follows: qHTS assay to identify small molecule antagonists of the TGF-beta/Smad signaling pathway - cell viability counter screen (AID 1346824; active = well fitted curve in the direction sought with a large enough effect in the repeat runs; an effect the other way counts as inactive or inconclusive; note: nearly all actives have a fitted effect of over 50% in size). In short, it runs like this: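 SBE-bla HEK 293T cells, incubated overnight, then compound plus 0.25 ng/mL TGF-beta1 (stock added) for 5 hr at 37 C. Viability was read in the same wells by CellTiter-Glo luminescence after 30 min at room temperature.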

Unmarked numbers belong to inactive results. Records with an inconclusive call do not appear. The source made the active and inactive calls. Unless noted, calls come from the whole dose curve.

Estrogen receptor beta (Homo sapiens), sequence (Q92731 whole entry, looked up): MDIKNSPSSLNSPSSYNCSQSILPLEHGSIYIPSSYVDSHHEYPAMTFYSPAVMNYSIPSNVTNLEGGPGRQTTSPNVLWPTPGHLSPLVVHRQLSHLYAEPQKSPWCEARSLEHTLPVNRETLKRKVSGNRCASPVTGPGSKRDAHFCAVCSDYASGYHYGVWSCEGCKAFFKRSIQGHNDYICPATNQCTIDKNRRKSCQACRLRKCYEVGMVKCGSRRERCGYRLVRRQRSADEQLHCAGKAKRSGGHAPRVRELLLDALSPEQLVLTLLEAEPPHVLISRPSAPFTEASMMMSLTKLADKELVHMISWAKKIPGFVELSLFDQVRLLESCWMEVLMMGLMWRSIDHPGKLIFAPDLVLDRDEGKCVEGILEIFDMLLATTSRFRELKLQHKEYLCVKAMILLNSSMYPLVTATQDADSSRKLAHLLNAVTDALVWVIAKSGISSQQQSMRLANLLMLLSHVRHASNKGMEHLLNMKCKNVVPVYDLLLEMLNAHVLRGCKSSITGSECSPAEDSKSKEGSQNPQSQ
Androgen receptor (Homo sapiens), sequence (P10275 whole entry, looked up): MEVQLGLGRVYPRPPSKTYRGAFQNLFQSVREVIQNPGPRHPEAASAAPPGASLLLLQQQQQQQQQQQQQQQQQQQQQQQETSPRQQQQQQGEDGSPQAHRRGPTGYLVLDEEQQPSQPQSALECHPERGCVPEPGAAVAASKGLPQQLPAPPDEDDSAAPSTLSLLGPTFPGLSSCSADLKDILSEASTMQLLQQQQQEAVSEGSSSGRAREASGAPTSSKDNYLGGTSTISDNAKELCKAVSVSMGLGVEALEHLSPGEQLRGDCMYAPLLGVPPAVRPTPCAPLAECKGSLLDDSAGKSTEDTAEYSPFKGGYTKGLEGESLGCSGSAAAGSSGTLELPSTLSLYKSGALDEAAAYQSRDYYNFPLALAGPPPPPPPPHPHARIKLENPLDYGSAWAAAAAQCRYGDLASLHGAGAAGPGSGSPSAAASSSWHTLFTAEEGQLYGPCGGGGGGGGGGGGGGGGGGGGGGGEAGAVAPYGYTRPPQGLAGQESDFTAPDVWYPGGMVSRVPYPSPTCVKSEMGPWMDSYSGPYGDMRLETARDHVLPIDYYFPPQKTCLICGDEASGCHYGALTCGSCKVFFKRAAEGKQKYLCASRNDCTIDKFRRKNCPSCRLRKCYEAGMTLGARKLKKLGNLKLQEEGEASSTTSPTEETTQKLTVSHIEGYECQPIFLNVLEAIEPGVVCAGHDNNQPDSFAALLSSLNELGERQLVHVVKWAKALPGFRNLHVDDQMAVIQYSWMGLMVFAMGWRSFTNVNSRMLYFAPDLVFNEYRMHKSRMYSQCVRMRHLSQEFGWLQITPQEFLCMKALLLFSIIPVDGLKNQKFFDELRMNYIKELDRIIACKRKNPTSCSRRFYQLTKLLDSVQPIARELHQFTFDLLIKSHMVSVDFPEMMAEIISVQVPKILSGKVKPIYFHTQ
Estrogen receptor (Homo sapiens), sequence (P03372 whole entry, looked up): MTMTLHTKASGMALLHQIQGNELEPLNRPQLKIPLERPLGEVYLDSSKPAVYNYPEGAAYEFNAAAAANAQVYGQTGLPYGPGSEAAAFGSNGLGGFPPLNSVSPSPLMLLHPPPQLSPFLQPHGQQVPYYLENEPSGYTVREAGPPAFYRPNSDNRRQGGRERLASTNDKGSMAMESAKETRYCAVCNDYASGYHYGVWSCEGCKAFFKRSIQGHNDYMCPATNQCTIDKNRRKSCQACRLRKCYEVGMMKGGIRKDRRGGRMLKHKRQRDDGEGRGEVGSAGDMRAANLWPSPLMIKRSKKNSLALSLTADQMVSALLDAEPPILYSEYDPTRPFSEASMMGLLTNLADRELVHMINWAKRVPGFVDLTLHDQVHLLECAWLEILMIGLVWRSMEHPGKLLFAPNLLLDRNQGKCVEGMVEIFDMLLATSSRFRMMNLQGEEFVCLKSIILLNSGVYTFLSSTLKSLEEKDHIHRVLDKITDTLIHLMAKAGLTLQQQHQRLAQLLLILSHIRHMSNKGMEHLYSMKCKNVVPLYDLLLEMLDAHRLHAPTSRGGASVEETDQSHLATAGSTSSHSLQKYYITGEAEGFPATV

Consider `C=CC(C)(O)CCCC(C)CCCC(C)CCCC(C)C` (stereo not drawn), for which the Potency entry in assay [1], in assay [2], in assay [3], in assay [4], in assay [5] and in assay [6] was “inactive” in each case. In addition, the Potency result in assay [7], in [9], in assay [10], in assay [12] and in [13] was “inactive” each time. Also, the call in [8], in [14], in [15] and in assay [16] was inactive. Further, the Potency in assay [11] is 13.6 µM (active).

On to `CC(C)C(OC(=O)c1ccccc1)C(C)(C)COC(=O)c1ccccc1` (stereo not drawn), for which the Potency result in assay [1], in assay [17], in assay [4], in assay [6], in assay [9] and in assay [10] was “inactive” throughout. Besides, the Potency entry in [11] was “inactive”. In addition, the outcome in assay [8], in assay [14] and in assay [15] was inactive. In assay [12], the Potency was 19.3 µM (active).

As to `O=C(O)c1c(O)c(-c2ccccc2)nc2ccccc12`, the Potency result in assay [1], in assay [17], in assay [4], in assay [18], in [7] and in assay [9] was “inactive” each time. The Potency entry in assay [10], in assay [11] and in assay [19] was “inactive” throughout. The result in assay [8], in assay [20], in [14] and in assay [15] was inactive.

`CC(=O)Nc1ccccc1C`: the Potency result in [1], in [2], in [3], in [4], in assay [5] and in assay [6] was “inactive” throughout. Besides, the Potency entry in [7], in assay [9], in [10], in assay [11], in assay [12] and in assay [13] was “inactive” in each case. In [19], the Potency entry was “inactive”. Moreover, the molecule was classed as inactive in assay [8], in [20], in [14], in assay [15] and in [16].

Turning to `OCCSc1ccccc1`, the Potency result in assay [1], in assay [17], in [4], in assay [7], in [9] and in assay [10] was “inactive” throughout. Also, the Potency entry in assay [11] was “inactive”. Moreover, in [5], the Potency is 19.3 µM (active). The result in assay [8], in assay [20], in assay [14] and in [15] was inactive.

In the case of `Cc1nccn1-c1ccc(Sc2cccc(C3(C(N)=O)CCOCC3)c2)cc1`, the Potency result in assay [1], in assay [2], in assay [6] and in [7] was “inactive” in each case. In addition, the Potency in [3] was 9.69 µM (active); in [4], 8.63 µM (active). The result in [8], in assay [14], in assay [15] and in [16] was inactive.

On to `N#C/C(=C1\SCC(c2ccccc2Cl)S1)n1ccnc1` (stereo not drawn), for which the Potency entry in assay [1], in assay [2], in [3], in [4], in [5] and in [18] was “inactive” each time. Also, the Potency result in assay [6], in [9], in assay [10] and in assay [11] was “inactive” throughout. In addition, the molecule was called inactive in [8], in assay [20], in [14], in assay [15] and in assay [16]. The Potency in assay [12] is 23.7 µM (active).

Take `C=CC(C)(C)CC(=O)OC`: the Potency result in assay [1], in assay [6], in assay [9], in assay [10] and in assay [13] was “inactive” each time. The results for the Potency in assay [17] and in [5] were 27.4 µM (active) and 5.46 µM (active), respectively. The result in assay [8], in assay [20], in [14], in assay [15] and in [16] was inactive.

For the molecule `Oc1ccc(Nc2ccccc2)cc1`, the Potency result in assay [1], in assay [17], in assay [4], in assay [18], in assay [7] and in assay [10] was “inactive” each time. Further, the Potency result in assay [11] and in assay [13] was “inactive” throughout. Also, the molecule was classed as inactive in assay [8], in assay [20], in [14], in assay [15] and in assay [16]. Also, the Potency in assay [12] was 27.3 µM (active).

Turning to `O=C(/C=C/c1ccccc1)OCCCc1ccccc1`, the Potency result in assay [1], in assay [2], in assay [3], in assay [4], in assay [5] and in [6] was “inactive” in each case. The Potency entry in assay [7], in assay [9], in assay [10], in assay [11], in assay [12] and in assay [19] was “inactive” in each case. Further, the molecule was called inactive in assay [8], in assay [20], in assay [14] and in [15].

The values above are taken from PubChem BioAssay (Tox21).
